Most compounds without a hit are left out; they make up all but 0.84% or so of the library.
G6PDH counter-1 – L. mesenteroides G6PDH inhibitors, counter-screen for G6PDH-coupled screening assays, biochemical, Leuconostoc mesenteroides enzyme; glucose-6-phosphate dehydrogenase [Leuconostoc mesenteroides]; Purified L. mesenteroides G6PDH, diaphorase/resazurin coupled fluorescence, 45 min; inhibition, % at 5 µM; 0.12% of 200,000 active; AID 1020, 2008; in the data active = inhibition above about 50%
p97 inhibitor – inhibitors of human p97 ATPase, primary screen, biochemical; inhibition, % at 8 µM; Transitional endoplasmic reticulum ATPase (Homo sapiens), P55072; AID 1481, 2009; recombinant p97 ATPase, Kinase-Glo ATP luminescence, 3 h; 0.42% of 220,000 active; in the data active = inhibition above about 15%;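 also: 0% = DMSO vehicle and 100% = wells lacking enzyme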
Tb hexokinase – Trypanosoma brucei hexokinase 1 inhibitors, primary screen, biochemical, G6PDH-coupled NADH absorbance, MLSCN library | recombinant TbHK1, G6PDH-coupled NADH A340 | inhibition, % at 10 µM | 0.11% of 220,000 active | AID 1430, 2008;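 active = inhibition of 50% or more in the single-dose primary screen; inactive = inhibition below 50%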
Redox H2O2 prof – compounds producing H2O2 with reducing agent – biochemical, NIH compound library profiling, artefact control for MLSCN library redox annotation, primary screen | 0.03% of 200,000 active | activation, % at 10 µM | DTT-dependent redox cycling H2O2, phenol red/HRP absorbance; 100% = 100 µM peroxide control, 0% = buffer;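 active = activation of at least 50% relative to the plate's high and low controls in the primary single-dose screen; inactive = activation below 50%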;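 also: compound incubated with DTT at 0.8 mM final as the reducing agent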
S1P3 antag – S1P3 receptor antagonists, primary screen, cell-based | Sphingosine 1-phosphate receptor 3 (Homo sapiens), Q99500 | CHO S1P3 NFAT-BLA reporter, FRET fluorescence, antagonist mode | inhibition, % at 4.98 µM | 0.27% of 170,000 active | AID 485, 2006;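 active = inhibition above the plate cutoff, the mean inhibition of test wells on that plate plus 3 SD, cut at about 28% in these data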;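 also: cells challenged with S1P at its EC80 of 0.8 µM; blue over green emission ratio from cleaved BLA substrate after 4 h stimulation; 0% = S1P-stimulated wells and 100% = unstimulated DMSO-only wells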
Target sequence (Q99500 whole entry, looked up): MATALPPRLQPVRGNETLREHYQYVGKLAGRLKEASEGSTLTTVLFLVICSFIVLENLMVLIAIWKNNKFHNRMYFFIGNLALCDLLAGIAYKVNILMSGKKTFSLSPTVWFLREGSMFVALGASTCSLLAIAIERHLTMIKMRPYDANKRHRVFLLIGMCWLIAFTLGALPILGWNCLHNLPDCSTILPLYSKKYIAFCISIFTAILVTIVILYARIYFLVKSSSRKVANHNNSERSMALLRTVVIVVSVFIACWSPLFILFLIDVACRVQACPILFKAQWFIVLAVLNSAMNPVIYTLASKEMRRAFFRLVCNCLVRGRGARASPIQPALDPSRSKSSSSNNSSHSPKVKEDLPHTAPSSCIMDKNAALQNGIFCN
G6PDH counter-2 – Leuconostoc G6PDH inhibition, confirmation, counter-screen for TbHK1 inhibitor project, biochemical, DPI cherry-picked compounds, single concentration; shares compounds with Tb hexokinase; purified G6PDH, NADH absorbance, 1 h; inhibition, % at 10 µM; 7% of 210 active; AID 2516, 2010;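 active = at least 50% inhibition in the glucose-6-phosphate dehydrogenase coupled counterscreen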
TbHK1 rescreen – TbHK1 inhibitor retest, confirmation, biochemical, DPI cherry-picked primary actives; shares compounds with Tb hexokinase; recombinant TbHK1, G6PDH-coupled NADH A340 absorbance; inhibition, % at 10 µM; 10% of 210 active;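 active = inhibition of at least 50% in both of the two screening runs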;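 also: 0% and 100% set by the maximum and minimum signal control wells on each plate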
Starred values were filed as active, the others as inactive.

What do the screens show for `Fc1cccc(F)c1/C=N/NC(=S)Nc1cccnc1`?
G6PDH counter-1: -3; p97 inhibitor: -1; Tb hexokinase: -16; Redox H2O2 prof: -2; S1P3 antag: -22

Results for Cc1cccc(C(=O)NC(=S)NNC(=O)c2ccc(Cl)cc2)c1 ?
G6PDH counter-1: -6; p97 inhibitor: 5; Tb hexokinase: 62*; Redox H2O2 prof: 0; S1P3 antag: -17; G6PDH counter-2: -44; TbHK1 rescreen: -39

Results for CCOc1nc(NC(C)C)nc(NC(C)C)n1 ?
G6PDH counter-1: 3; p97 inhibitor: 1; Tb hexokinase: 3; Redox H2O2 prof: 2

Results for Oc1ccc(C=Nc2cccc3ncccc23)c(O)c1 ?
G6PDH counter-1: -40; p97 inhibitor: 9; Tb hexokinase: -34; Redox H2O2 prof: 4; S1P3 antag: -1

Results for CCOc1nc(SCCOc2ccc(Cl)cc2Cl)nc(N(C)C)n1 ?
G6PDH counter-1: -8; p97 inhibitor: -2; Tb hexokinase: 2; Redox H2O2 prof: 0; S1P3 antag: 5

How did Cn1c(SCc2ccc(C#N)cc2)nnc1-c1ccccc1 do in these assays?
G6PDH counter-1: 20; p97 inhibitor: 6; Tb hexokinase: 4; Redox H2O2 prof: 2; S1P3 antag: 4

What do the screens show for `O=C1c2ccccc2C(=O)N1Cc1nc(-c2ccccc2)no1`?
G6PDH counter-1: 2; S1P3 antag: 2

Results for O=C(O)CCN=C1CCCc2ccccc2N1 ?
G6PDH counter-1: 17; p97 inhibitor: 1; Tb hexokinase: 54*; Redox H2O2 prof: -5; S1P3 antag: -11; G6PDH counter-2: -1; TbHK1 rescreen: 4

How did COc1ccc(S(=O)(=O)NNC(=O)C(=O)NNc2ccccn2)cc1 do in these assays?
p97 inhibitor: -1; Tb hexokinase: 53*; S1P3 antag: 7; G6PDH counter-2: -16; TbHK1 rescreen: 10

What do the screens show for `COc1ccc(CNC(=O)CC2Sc3ccccc3NC2=O)cc1` (configuration not stated)?
G6PDH counter-1: 10; p97 inhibitor: 6; Tb hexokinase: -3; Redox H2O2 prof: 0; S1P3 antag: 7

Results for CCC(C)Sc1nc2c(c(=O)[nH]c(=O)n2C)n1C (configuration not stated) ?
G6PDH counter-1: 5; p97 inhibitor: 4; Tb hexokinase: 50*; Redox H2O2 prof: 1; S1P3 antag: -36; G6PDH counter-2: 0; TbHK1 rescreen: 8

How did COC(=O)c1ccc(NC(=O)CN(c2ccc(C)cc2)S(=O)(=O)c2c(C)nn(C)c2C)cc1 do in these assays?
G6PDH counter-1: 8; p97 inhibitor: 0; Tb hexokinase: -5; Redox H2O2 prof: 0

What do the screens show for `Cn1c(=O)[nH]c(=O)c2c1nc(N1CCCC1)n2CC(O)COc1ccccc1` (configuration not stated)?
G6PDH counter-1: 11; p97 inhibitor: 2; Tb hexokinase: -1; Redox H2O2 prof: 0; S1P3 antag: -13

How did C=CCOc1ccc2nnc(C)n2n1 do in these assays?
G6PDH counter-1: 1; p97 inhibitor: 4; Tb hexokinase: 1; Redox H2O2 prof: 0; S1P3 antag: -11

Results for Cc1cc(=O)[nH]c(N/N=C/c2c(O)n(-c3ccccc3)c(=O)c3ccccc23)n1 ?
G6PDH counter-1: 24; p97 inhibitor: 6; Tb hexokinase: 56*; Redox H2O2 prof: 0; S1P3 antag: 10; G6PDH counter-2: -57; TbHK1 rescreen: -23

How did Cc1ccc(Nc2cc(=O)oc3ccccc23)c(C)c1 do in these assays?
G6PDH counter-1: 1; p97 inhibitor: 1; Tb hexokinase: 55*; Redox H2O2 prof: 0; G6PDH counter-2: 8; TbHK1 rescreen: 4

How did O=C(Nc1ccc2c(c1)OCCO2)C1CCCN(S(=O)(=O)c2cccs2)C1 (configuration not stated) do in these assays?
G6PDH counter-1: 13; p97 inhibitor: -7; Tb hexokinase: 58*; Redox H2O2 prof: -1; S1P3 antag: 0; G6PDH counter-2: -1; TbHK1 rescreen: -3

Results for CCN1/C(=C/C=C/c2oc3ccc4ccccc4c3[n+]2CC)Oc2ccc3ccccc3c21 ?
G6PDH counter-1: 2; p97 inhibitor: 4; Tb hexokinase: 100*; Redox H2O2 prof: 1; S1P3 antag: 7; G6PDH counter-2: 132*; TbHK1 rescreen: 85*

How did CCc1cccc(NC(=O)NC2CCCCC2)c1 do in these assays?
G6PDH counter-1: 9; p97 inhibitor: -2; Tb hexokinase: 60*; Redox H2O2 prof: 1; S1P3 antag: 14; G6PDH counter-2: -5; TbHK1 rescreen: 5

What do the screens show for `CC(=O)Nc1nc2ccccc2n1CCOc1ccccc1Cl`?
G6PDH counter-1: -9; p97 inhibitor: -3; Tb hexokinase: 52*; Redox H2O2 prof: 1; S1P3 antag: -15; G6PDH counter-2: 0; TbHK1 rescreen: -4

What do the screens show for `C/C(=C/CCC(C)C1CCC2(C)C3CCC4C(C)(C)C(=O)CCC4(C)C3=CCC12C)C(=O)O` (configuration not stated)?
Tb hexokinase: 1

How did Fc1ccc(CNc2nc(-c3ccco3)cc(C(F)(F)F)n2)cc1 do in these assays?
G6PDH counter-1: -4; p97 inhibitor: 3; Tb hexokinase: 3; Redox H2O2 prof: 0

What do the screens show for `Cc1cc(C)nc(/N=C2\NC(=O)CC(C(=O)O)N2c2ccc(Oc3ccccc3)cc2)n1` (configuration not stated)?
G6PDH counter-1: 6; p97 inhibitor: 1; Tb hexokinase: 8; Redox H2O2 prof: -2; S1P3 antag: -6

What do the screens show for `CCN(C(=O)c1cc2cc(OC)ccc2oc1=O)c1ccccc1`?
G6PDH counter-1: 4; p97 inhibitor: -6; Tb hexokinase: 4; Redox H2O2 prof: 0; S1P3 antag: 8

Results for COC(=O)C1(S(=O)(=O)c2ccc(C)cc2)CCOCC1 ?
G6PDH counter-1: 7; p97 inhibitor: 4; Tb hexokinase: 62*; Redox H2O2 prof: 0; G6PDH counter-2: -9; TbHK1 rescreen: 1

Results for CCOc1ccc(NC(N)=O)cc1 ?
G6PDH counter-1: 5; p97 inhibitor: 4; Tb hexokinase: 60*; Redox H2O2 prof: 2; S1P3 antag: -15; G6PDH counter-2: -1; TbHK1 rescreen: 4

Compound activity (PubChem BioAssay)
